PubChem BioAssay AID2762 (National Center for Advancing Translational Sciences (NCATS), 2010)
Records with an inconclusive call do not appear. Activity calls are given as the source filed them. Calls come from the whole dose curve; as a rule, active = well fitted inhibition curve with a large enough effect; inconclusive = small, poorly fitted or top-dose-only effect, or effect the other way; inactive = no such curve, though single readings can be large or run the other way.

Target: Nuclear receptor ROR-gamma (Mus musculus) (UniProt P51450)
Sequence (P51450 whole entry, looked up): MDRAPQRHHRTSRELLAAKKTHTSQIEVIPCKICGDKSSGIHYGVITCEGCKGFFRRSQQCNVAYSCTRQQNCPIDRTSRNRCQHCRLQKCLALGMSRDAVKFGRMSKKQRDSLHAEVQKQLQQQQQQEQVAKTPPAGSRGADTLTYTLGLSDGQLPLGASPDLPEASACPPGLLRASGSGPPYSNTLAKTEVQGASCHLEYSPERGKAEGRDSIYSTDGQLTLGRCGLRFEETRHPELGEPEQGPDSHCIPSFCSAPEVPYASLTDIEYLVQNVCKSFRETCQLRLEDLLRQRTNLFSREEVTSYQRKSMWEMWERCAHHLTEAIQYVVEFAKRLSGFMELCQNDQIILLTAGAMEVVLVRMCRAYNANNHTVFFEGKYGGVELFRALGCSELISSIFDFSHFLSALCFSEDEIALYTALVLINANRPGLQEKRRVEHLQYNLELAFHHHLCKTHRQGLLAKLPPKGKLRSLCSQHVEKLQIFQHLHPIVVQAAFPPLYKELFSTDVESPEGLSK
Experiment: Concentration response confirmation assay for inhibitors of ROR gamma transcriptional activity
Details: Drosophila S2 Gal4-RORgamma UAS-luciferase, 20 h; series mostly up to 46.1 µM
Outline: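 Read-out: Photinus luciferase luminescence; inhibitors lower reporter signal. Insect Schneider cells with Gal4-ROR gamma fusion under metallothionein promoter, UAS reporter; 700 uM final copper sulfate induction, 20 hr, ambient temperature.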

SMILES	Potency
Fc1cccc2sc(Nc3nnc(-c4ccco4)o3)nc12	1990 nM (active)
Cc1cc(NC(=S)NC(=O)/C=C/c2ccc(S(=O)(=O)N3CCOCC3)cc2)ccc1Br	7050 nM (active)
COc1ccc2nc(N3C(=O)CNC3=S)sc2c1	1990 nM (active)
CCN1C(=O)/C(=C/c2ccc(N3CCCC3)cc2)NC1=S	6280 nM (active)
Oc1ccc(COCc2ccccc2)c2cccnc12	1580 nM (active)
COc1ccc(C(C#N)N2N=C(C)CC2c2ccccc2)cc1 (centres undefined)	inactive
Cc1ccccc1NC(=O)CCN1CCN(C)CC1	inactive
COc1cccc2cc(-c3n[nH]c(=S)n3C)oc12	15800 nM (active)
CCN(CC(=O)Nc1ccc2c(c1)CCC2)Cc1nc2ccccc2c(=O)[nH]1	8880 nM (active)
Cc1cc(C)nc(-n2nc(C)cc2NC(=O)CNC(C)c2ccccc2)n1 (centres undefined)	6280 nM (active)
S=c1[nH]nc(-c2ccc(Br)cc2)n1-c1ccc2c(c1)OCCO2	1580 nM (active)
COc1ccc2oc(=O)c(C(=O)Nc3ccccc3C)cc2c1	1250 nM (active)
Cc1cc(C)c2[nH]c(C(=O)Nc3ccc4c(c3)OCO4)cc2c1	125 nM (active)
O=c1oc2c3c(nn2c2ccccc12)CCCC3	inactive
COC(=O)c1ccc2nc(Nc3nc4ccc(F)cc4s3)sc2c1	315 nM (active)
COc1ccc(OC)c(/C=C2\SC(=S)N(C(C(=O)O)c3ccccc3)C2=O)c1 (centres undefined)	inactive
COc1ccc(C(=O)Nc2nc3cc4c(cc3s2)OCCO4)c(OC)c1	62.8 nM (active)
CCOC(=O)C(C(=O)OCC)C(C(=O)OCC)N1CCOCC1 (centres undefined)	3150 nM (active)
NC(=O)/C=C/C(=O)Nc1ccc(Cl)cc1	8880 nM (active)
